# Source: PubChem BioAssay (National Center for Advancing Translational Sciences (NCATS))
# PNC inhibitor: blocks assembly of the perinucleolar compartment; activity change (PNC), negative = inhibition, % at 10 µM; 140,000 compounds, 3.1% hits; PC3M PTB-GFP, PNC prevalence imaging, 16 h; stronger effect = lower value; AID 2417;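 active means readout at or below -70, meaning at least 70% loss of cells showing the perinucleolar compartment, a nuclear body marking cancer cells; inconclusive means readout between -30 and a set limit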;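 further: plate controls were DMSO wells for no effect and camptothecin positive control wells for full effect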
#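 Read-out is percentage of cells bearing a perinucleolar compartment, from automated 20x imaging of fixed, Hoechst-stained PC3M PTB-GFP cells. Cells were seeded 4 h, then exposed 16 h to compound (23 nl of library stock) in duplicate plates.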
# ALDH1A1 block: ALDH1A1 (human) enzyme inhibition. P00352. Purified ALDH1A1, NADH fluorescence, propionaldehyde substrate. Potency, µM (top dose mostly 75.3 µM), for the others: top-dose activity, negative = inhibition, actives largely listed as inhibitors. 220,000 compounds, 7.3% hits;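 further: potency means the concentration at half of the fitted maximal effect; plate controls were no enzyme wells and a reference inhibitor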
# HPGD inh: inhibitors of human 15-hydroxyprostaglandin dehydrogenase (HPGD) | AID 894 | purified HPGD, NADH fluorescence kinetic, PGE2 substrate | 150,000 compounds, 4.3% hits | Potency, µM, inactives show top-dose activity change, negative = inhibition, hits mostly inhibitors | P15428; further: potency means the concentration at half of the fitted maximal effect
# Target sequence (P15428 whole entry, looked up): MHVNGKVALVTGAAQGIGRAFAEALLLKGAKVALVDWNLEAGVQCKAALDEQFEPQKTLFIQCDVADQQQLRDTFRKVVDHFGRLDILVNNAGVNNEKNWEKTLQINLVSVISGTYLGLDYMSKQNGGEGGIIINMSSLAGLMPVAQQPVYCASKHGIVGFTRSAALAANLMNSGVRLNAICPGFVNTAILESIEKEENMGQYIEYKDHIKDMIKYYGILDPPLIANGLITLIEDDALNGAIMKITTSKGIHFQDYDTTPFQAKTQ
#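 20 nM HPGD preincubated 15 min at room temperature with compound in 50 mM Tris-HCl pH 8, 0.01% Tween 20. Started with 1 mM NAD+ and 30 uM prostaglandin E2; NADH fluorescence (360/450 nm) read 5 times over 30-s intervals, last minus first.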
# * marks the source's active call; other numbers are inactive results; u = inconclusive; x = not tested or not shown; ! = not active in a repeat; [ ] = remark or other dose. Most compounds without a hit are left out; they make up all but 11% or so of the library. Unless noted, the call rests on the fitted dose curve; in most records, active means well fitted inhibition curve with a large enough effect (not every such curve was filed as active); inconclusive means small, poorly fitted or top-dose-only effect, or another doubt; inactive means no such curve, though single readings can be large or run the other way. Unless noted, on the % scale 0 is the no-effect control and ±100 the full control effect.
SMILES,PNC inhibitor,ALDH1A1 block,HPGD inh
CC[n+]1c(-c2ccccc2)c2cc(N)ccc2c2ccc(N)cc21,x,-8%,35µM*!
N#CC(C#N)=Cc1cc(O)c(O)c(O)c1,x,28µM*,u
O=C1/C(=C/c2ccc3c(c2)OCO3)N2CCC1CC2,-13,u,u
C=CCN1CC[C@]23CCCCC2[C@H]1Cc1ccc(O)cc13 (some centres undefined),x,0%,-1%
Cc1nc2cc(C(=O)N3CCC4(CC3)OCCO4)ccc2n1-c1cccc(F)c1,-12,25µM*,2.8µM*
c1ccc([Se]c2c(-c3ccccc3)[se]c3ccccc23)cc1,x,9%,-4%
COC[C@]12CN(C=O)C3C4C(OC)C1[C@@]3(C1CC3(O)C(OC)C(O)C4(OC(C)=O)C1C3OC(=O)c1ccccc1)[C@@H](OC)CC2O (some centres undefined),x,-3%,-13%
CN1CCN(c2ccc([N+](=O)[O-])cc2Cl)CC1,x,-5%,x
c1cc2cc(c1)C[n+]1ccc(c3ccccc31)NCc1ccc(cc1)CNc1cc[n+](c3ccccc13)C2,x,u,-21%
S=C=S,x,u,-3%
Cc1cc(N2C(=O)C3CCCN3C2c2sccc2C)no1 (centres undefined),-1,1.6µM*,x
CC(C)n1c(=O)c(C=Nc2ccc(F)cc2)c(O)n(Cc2ccco2)c1=O,u,11µM*,-30%
C/C=C1\C[N@@+]2(C)CC[C@@]34C(=C(C=O)[C@H]1C[C@H]32)Nc1ccccc14,x,u,16µM*
Cc1ccc(S(=O)(=O)Nc2cc(C(=O)N3CCC4(CC3)OCCO4)ccc2N2CCCCC2)cc1,81,4µM*,-25%
CS(=N)(=O)CC[C@@H](N)C(=O)O (some centres undefined),x,4%[20.9 µM],0%
C=CC[C@]1(O)CCC2C3CCC4=CCCCC4C3CCC21C (some centres undefined),x,u,-10%
c1ccc(CN2CCCC3(CCNCC3)C2)cc1,x,10%,-8%
O=C(c1cc(S(=O)(=O)N2CCCCC2)ccc1F)N1CCC2(CC1)OCCO2,-3,u,-5%
Cc1cc(N2C(=O)C3CCCN3C2c2cccc(Cl)c2)no1 (centres undefined),18,-7%,-13%
COc1ccccc1CN1CCN(C(=O)COc2ccccc2)CC1,-2,u,3%
CCOc1ccc2nc(N3CCC(C(=O)N4CCC5(CC4)OCCO5)CC3)sc2c1,-103*,u,-17%
COc1ccc(/C=C2/C(=O)N(Cc3ccco3)C(=O)N(C(C)C)C2=O)cc1,4,4µM*,22µM*
O=C(O)[C@@H]1C[C@H]2C[C@@H](CP(=O)(O)O)CC[C@H]2CN1,x,0%,1%
Cc1cc(/C=C2/C(=O)NC(=O)N(c3ccc(Br)cc3)C2=O)c(C)n1C,x,5%,x
CC(=O)/C=C/c1ccccc1,x,2%,-9%
SMILES,PNC inhibitor,ALDH1A1 block,HPGD inh
Cc1cccc(N2C(=O)/C(=C/N3CCN(C(=O)c4ccco4)CC3)C(=O)NC2=S)c1,u,u,-14%
CO[C@@H](C)[C@](O)(C(=O)OCC1=CCN2CC[C@@H](O)[C@H]12)C(C)C,x,11%[20.9 µM],5%
COc1ccc(OCC(=O)N2CCN(Cc3ccc(SC)cc3)CC2)cc1,x,2%,x
O=C(Oc1ccc(Cl)c2cccnc12)N1CCCCCC1,-3,u,-19%
ClC=C(Cl)Cl,x,21%,0%
Nc1nc(N)c(Cn2ccnc2)c(=O)[nH]1,x,0%[13.5 µM],3%
CC/C(=N\Nc1ccccc1)c1c(O)n(C)c(=O)n(C)c1=O,10,u,-9%
CC(=O)c1ccc2c(c1)C1C(Cl)C(Sc3ccccc3[N+](=O)[O-])CC1C(C(=O)O)N2 (centres undefined),-4,1.8µM*,u
S=C=NCc1ccccc1,x,2.8µM*,u
Oc1ccc2c3c1O[C@H]1c4c(c5ccccc5n4Cc4ccccc4)C[C@@]4(O)C(C2)N(CC2CC2)CC[C@]314,x,5%,x
COc1ccc(-n2c(-c3ccc(C)cc3)nc3ccccc3c2=O)cc1,x,7.9µM*,x
O=c1[nH]c(=S)n(Cc2ccc(F)cc2)c(O)c1/C=N/N1CCCCC1,u,u,-18%
CCCCCCn1c(O)c(C=Nc2c(C)n(C)n(-c3ccccc3)c2=O)c(=O)[nH]c1=O,-9,u,u
CCCCC[CH2][Hg][S]C1=C2N=CNC2NC(N)=N1 (centres undefined),x,0.32µM*,0.71µM*
O=C(c1ccc2nc(-c3ccco3)c(-c3ccco3)nc2c1)N1CCC2(CC1)OCCO2,7,u,u
